Screens (PubChem BioAssay)
TIM10 inh: growth inhibitors of TIM10 yeast strain. AID 463195. S. cerevisiae TIM10 strain growth, BacTiter-Glo luminescence, 24 h. inhibition, % at 10 µM. hit rate 1.4% among 330,000;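 active means inhibition of 40% or more at the single tested concentration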;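 further: wild-type TIM10 isogenic control strain grown at permissive 25 °C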
tim23-1 inh: tim23-1 yeast growth inhibition; S. cerevisiae tim23-1 growth, BacTiter-Glo luminescence, 24 h; inhibition, % at 20 µM; hit rate 1.3% among 330,000;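 active means growth inhibition of the mutant yeast at or above 50%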;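 further: temperature-sensitive mutant grown at 25 °C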
NALP3 yeast inh: inhibitors of NALP3 inflammasome in yeast; Yeast reconstituted NLRP3/ASC/caspase-1, beta-gal luminescence, 24 h; inhibition, % at 10 µM; hit rate 0.39% among 330,000; AID 2825;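 active means inhibition of 50% or more; inactive means inhibition below 50%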
tim10-1 inh: growth inhibitors of tim10-1 mutant yeast; S. cerevisiae tim10-1 ts strain growth, BacTiter-Glo, 24 h; inhibition, % at 20 µM; hit rate 2.2% among 330,000; AID 463190;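 active means inhibition of at least 40%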;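 further: mutant grown at 25 °C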
PfHsp90 set2: inhibits growth of yeast expressing Plasmodium falciparum Hsp90 | inhibition, % at 9.4 µM | S. cerevisiae expressing PfHsp90, BacTiter-Glo ATP, 48 h; yeast lacking PDR1 and PDR3 efflux regulators | AID 504621 | hit rate 0.32% among 310,000;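 active means every replicate shows inhibition above about 80%, whatever the replicate mean, limit read from the data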
NALP1 yeast inh: blocks the NALP1 inflammasome reconstituted in yeast; S. cerevisiae NALP1/ASC/caspase-1 growth, X-gal OD620, 72 h; inhibition, % at 10 µM; hit rate 0.61% among 280,000; in the data active means inhibition mostly above about 24%, no sharp cut-off; inactive means mostly below about 32%
tim10-1 conf: confirmation of tim10-1 mutant yeast growth inhibitors; S. cerevisiae tim10-1 ts strain growth, BacTiter-Glo, 24 h; inhibition, % at 20 µM; hit rate 56% among 7,400; AID 463213; shares compounds with tim10-1 inh;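 active means inhibition of yeast growth at or above a set limit in either of two repeat tests at 20 µM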;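 further: tim10-1 mutant grown at permissive 25 °C to find synthetic lethal compounds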
tim10 confirm: TIM10 yeast growth inhibition, confirmed | shares compounds with TIM10 inh | S. cerevisiae tim10 strain growth, BacTiter-Glo luminescence, 24 h | inhibition, % at 10 µM | hit rate 63% among 4,600 | AID 463215;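 active means inhibition of yeast growth at or above a set limit in either of two replicates at 10 µM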; further: this counterscreen used the strain with wild-type TIM10
tim23-1 confirm: tim23-1 yeast growth inhibition, confirmed. S. cerevisiae tim23-1 growth, BacTiter-Glo luminescence, 24 h. shares compounds with tim23-1 inh. hit rate 83% among 4,400. inhibition, % at 20 µM. AID 463218;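 active means inhibition above about 39% in either of two replicate wells at 20 µM, limit read from the data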;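 further: temperature-sensitive tim23-1 mutant grown at 25 °C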
Hits are given with their value. A selection: hits, their analogues and other compounds. The true share with any hit is near 4.1%.

What do the screens show for `O=C(/C=C/c1ccccc1)/C=C/c1ccccc1`?
TIM10 inh: 53; tim23-1 inh: 59; NALP3 yeast inh: inactive; tim10-1 inh: 48; PfHsp90 set2: inactive; NALP1 yeast inh: inactive; tim10-1 conf: 49; tim10 confirm: inactive; tim23-1 confirm: 67

What do the screens show for `CC(C)c1ccc(Nc2ccc(C(=O)O)cc2[N+](=O)[O-])cc1`?
TIM10 inh: inactive; tim23-1 inh: inactive; NALP3 yeast inh: inactive; tim10-1 inh: inactive; PfHsp90 set2: inactive; NALP1 yeast inh: inactive

What do the screens show for `CN(c1ccccc1C(=O)O)S(C)(=O)=O`?
TIM10 inh: inactive; tim23-1 inh: inactive; NALP3 yeast inh: inactive; tim10-1 inh: inactive; NALP1 yeast inh: inactive

How did COC(=O)C1CCN(C(=O)c2ccc3nccnc3c2)CC1 do in these assays?
TIM10 inh: inactive; tim23-1 inh: inactive; NALP3 yeast inh: inactive; tim10-1 inh: inactive; PfHsp90 set2: inactive; NALP1 yeast inh: inactive

What do the screens show for `COc1ccc2nc(NC(C)=O)sc2c1`?
TIM10 inh: inactive; tim23-1 inh: inactive; NALP3 yeast inh: inactive; tim10-1 inh: inactive; PfHsp90 set2: inactive; NALP1 yeast inh: inactive

What do the screens show for `Cc1ccc(S(=O)(=O)CNC(=S)c2ccc3ccccc3c2)cc1`?
TIM10 inh: inactive; tim23-1 inh: 53; NALP3 yeast inh: inactive; tim10-1 inh: 43; PfHsp90 set2: inactive; NALP1 yeast inh: inactive; tim10-1 conf: inactive; tim23-1 confirm: 50

How did O=C(NO)c1ccc(C(=O)N(C2CCCCC2)C2CCCCC2)cc1 do in these assays?
TIM10 inh: 51.4; tim23-1 inh: 64.4; NALP3 yeast inh: inactive; tim10-1 inh: 52.9; NALP1 yeast inh: inactive; tim10-1 conf: 40.6; tim10 confirm: 39.5; tim23-1 confirm: 71.1

Results for COc1ccc2[nH]c3c4c(ccc3c2c1)C(=O)C=CC4=O ?
TIM10 inh: 79.1; tim23-1 inh: 75.7; NALP3 yeast inh: inactive; tim10-1 inh: 61.6; PfHsp90 set2: inactive; NALP1 yeast inh: inactive; tim10-1 conf: 77.0; tim10 confirm: 98.9; tim23-1 confirm: inactive

How did COc1ccc(S(=O)(=O)N2CCOCC2)cc1NC(=O)CN1C(=O)NC(C)(C2CC2)C1=O (stereo not given) do in these assays?
TIM10 inh: inactive; tim23-1 inh: inactive; NALP3 yeast inh: inactive; tim10-1 inh: inactive; PfHsp90 set2: inactive

How did CCOC(=O)C1Nc2ccccc2C2c3ccccc3CC12 (stereo not given) do in these assays?
TIM10 inh: inactive; tim23-1 inh: 59.1; NALP3 yeast inh: inactive; tim10-1 inh: 50.1; PfHsp90 set2: inactive; tim10-1 conf: 51.5; tim23-1 confirm: 60.0

What do the screens show for `COC(=O)c1ccc2[nH]c3c(c2c1)CC(C)CC3` (stereo not given)?
TIM10 inh: inactive; tim23-1 inh: inactive; NALP3 yeast inh: inactive; tim10-1 inh: inactive; PfHsp90 set2: inactive

How did Cc1[nH]c(C(=O)N/N=C/c2ccc(C(=O)O)cc2)c(C)c1C(=O)N/N=C/c1ccc(C(=O)O)cc1 do in these assays?
TIM10 inh: inactive; tim23-1 inh: inactive; NALP3 yeast inh: inactive; tim10-1 inh: inactive; PfHsp90 set2: inactive; NALP1 yeast inh: inactive

How did CS(=O)(=O)N1CCCCC1CCN1CCCCC1 (stereo not given) do in these assays?
PfHsp90 set2: inactive

How did CC1CCCN(S(=O)(=O)c2ccc(C(=O)Nc3nnc(-c4ccccn4)o3)cc2)C1 (stereo not given) do in these assays?
TIM10 inh: inactive; tim23-1 inh: inactive; NALP3 yeast inh: inactive; tim10-1 inh: inactive; PfHsp90 set2: inactive; NALP1 yeast inh: inactive

Results for CC1CCCC(C)N1C(=O)COC(=O)CNC(=O)c1ccc(Cl)cc1Cl (stereo not given) ?
TIM10 inh: inactive; tim23-1 inh: inactive; NALP3 yeast inh: inactive; tim10-1 inh: inactive; PfHsp90 set2: inactive

Results for COc1ccc(CNCCC(c2ccc(OC)cc2)c2ccccc2OC)cc1 (stereo not given) ?
TIM10 inh: inactive; tim23-1 inh: inactive; NALP3 yeast inh: inactive; tim10-1 inh: inactive; PfHsp90 set2: inactive; NALP1 yeast inh: inactive

How did CC(C)[C@H](NC(=O)c1ccccc1Cl)C(=O)Nc1nc(-c2ccccn2)cs1 do in these assays?
TIM10 inh: inactive; tim23-1 inh: inactive; NALP3 yeast inh: inactive; tim10-1 inh: inactive; PfHsp90 set2: inactive; NALP1 yeast inh: inactive

What do the screens show for `COc1ccc(-c2cc3nc(C)cc(N)n3n2)cc1`?
TIM10 inh: 47.2; tim23-1 inh: 53.8; NALP3 yeast inh: inactive; tim10-1 inh: 61.5; PfHsp90 set2: inactive; NALP1 yeast inh: inactive; tim10-1 conf: 43.8; tim10 confirm: inactive; tim23-1 confirm: 63.5

What do the screens show for `Cc1cc(N)n2ncc(-c3ccc(Cl)cc3)c2n1`?
TIM10 inh: inactive; tim23-1 inh: 70.5; NALP3 yeast inh: inactive; tim10-1 inh: 52.8; PfHsp90 set2: inactive; NALP1 yeast inh: inactive; tim10-1 conf: 40.5; tim23-1 confirm: 20.8

Results for CC/C(=N\NC(=S)Nc1ccc(OC)cc1)c1ccc(OC(F)F)cc1 ?
TIM10 inh: inactive; tim23-1 inh: 52.8; NALP3 yeast inh: inactive; tim10-1 inh: 53.7; PfHsp90 set2: inactive; NALP1 yeast inh: inactive; tim10-1 conf: 46.5; tim23-1 confirm: 43.4

Results for O=C1c2ccc(Oc3cccc([N+](=O)[O-])c3)cc2C(=O)N1c1ccccn1 ?
TIM10 inh: 61.9; tim23-1 inh: 52.1; NALP3 yeast inh: inactive; tim10-1 inh: 46.5; PfHsp90 set2: inactive; NALP1 yeast inh: inactive; tim10-1 conf: 54.3; tim10 confirm: 41.6; tim23-1 confirm: 65.0

What do the screens show for `CN1/C(=C/C(=S)NC(=O)C2(C)CC2(Cl)Cl)C(C)(C)c2ccccc21` (stereo not given)?
TIM10 inh: inactive; tim23-1 inh: inactive; NALP3 yeast inh: inactive; tim10-1 inh: inactive; PfHsp90 set2: inactive; NALP1 yeast inh: inactive

Results for Cc1noc(/C=C/N(C)C)c1S(=O)(=O)N1CCC(C(=O)NC(C)(C)C)CC1 ?
TIM10 inh: inactive; tim23-1 inh: inactive; NALP3 yeast inh: inactive; tim10-1 inh: inactive; PfHsp90 set2: inactive; NALP1 yeast inh: inactive

What do the screens show for `CCOC(=O)C1CCN(C(=O)COC(=O)CNC(=O)c2ccc(C(C)(C)C)cc2)CC1`?
TIM10 inh: inactive; tim23-1 inh: inactive; NALP3 yeast inh: inactive; tim10-1 inh: inactive

How did O=C(Nc1ccccc1)N1CCn2c1nc1ccccc12 do in these assays?
TIM10 inh: inactive; tim23-1 inh: inactive; NALP3 yeast inh: inactive; tim10-1 inh: inactive; PfHsp90 set2: inactive; NALP1 yeast inh: inactive

How did O=c1[nH]c(O)c(/C=C2\C=Nc3ccc(Br)cc32)[nH]1 do in these assays?
TIM10 inh: inactive; tim23-1 inh: inactive; NALP3 yeast inh: inactive; tim10-1 inh: inactive; PfHsp90 set2: inactive; NALP1 yeast inh: inactive
